Screening data deposited in PubChem by DiRusso Lab, Biochemistry Department, University of Nebraska.
Algae TAG accum: algal TAG accumulation induction | Chlamydomonas reinhardtii TAG, Nile Red fluorescence, 72 h | calls only at 10 µM (by protocol) | actives 0.84% (n = 44,000) | AID 1159537; call rule not given here;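 note: hits raise Nile Red signal meaning more stored TAG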
An asterisk follows results filed as active; i = inactive; + = active, no number. The entries come from a sample that favours hits as a whole.

SMILES	Algae TAG accum
OCCN1CCN(C2CCCCCCC2)CC1	i
Cc1cc(C)c(C(=O)CSc2nc3ccccc3[nH]2)cc1C	i
COc1ccc(OCCSc2nc3ccccc3c(=O)[nH]2)cc1	i
Cc1ccc(C)c(NC(=O)CCC(=O)Nc2cc(C)ccc2C)c1	i
Cc1cc(N2CCN(c3ccccn3)CC2)nc2ccccc12	i
COc1ccc2[nH]cc(CCNC(=O)c3ccc([N+](=O)[O-])cc3)c2c1	i
COc1ccc(C(=O)Nc2ccc(C(C)C)cc2)cc1[N+](=O)[O-]	i
CN1CCN(C2C3CC4CC(C3)CC2C4)CC1 (configuration not stated)	+
COCC(C)NC1C2CC3CC(C2)CC1C3 (configuration not stated)	i
COc1cc2c(cc1NC(=O)c1ccccc1[N+](=O)[O-])oc1ccccc12	i
C=CCc1cccc(OC)c1OCCCN1CCN(C)CC1	i
Brc1ccc(C2=CSC3=NCCN23)cc1	i
CCOc1ccccc1C(=O)NC1CC1	+
O=Cc1ccccc1OCc1ccc(C(=O)O)cc1	i
CC(=O)c1ccc(NC(=O)C(NC(=O)c2ccccc2)=C(C)C)cc1	i
Cc1cc(Cl)c(OCCOCCN2CCNCC2)c(Cl)c1	i
COc1ccc(OC)c(CN2CCC(N3CCCCCC3)CC2)c1	i
Cc1ccc(C(=O)Nc2ccc(F)cc2)cc1Br	i
c1ccc(OCCCN2CCCCC2)cc1	i
CN(CC(O)COCc1ccc2c(c1)OCO2)C1CCCCC1 (configuration not stated)	i
O=[N+]([O-])c1ccc(O)c(CN2CCOCC2)c1	i
C=CCn1c(SCC(=O)O)nnc1-c1ccc(Cl)cc1	i
COc1ccc(N(CC(=O)Nc2cccc(C(C)=O)c2)S(C)(=O)=O)cc1OC	i
Cc1occc1C(=O)N1CCN(C(c2ccccc2)c2ccccc2)CC1	i
CCOc1ccccc1N1CCN(C(=O)C2CCN(CC3CCCCC3)CC2)CC1	i
SMILES	Algae TAG accum
COc1ccccc1N1CCN(C2CCN(C3CCC(c4ccccc4)CC3)CC2)CC1 (configuration not stated)	i
Cc1cc(OCCCCN2CCN(C)CC2)cc(C(C)C)c1	+
CCC(C)c1ccc(OCCCN2CCN(C)CC2)cc1 (configuration not stated)	+
O=C(Nc1sc2c(c1C(=O)NCc1ccco1)CCCC2)c1ccco1	i
Cc1ccccc1OCC(O)CN1CCN(CC(O)COc2ccccc2C)CC1 (configuration not stated)	i
O=C(NCCC1=CCCCC1)c1ccccc1O	i
Cc1c(C(=O)NCCSc2ccccn2)cccc1[N+](=O)[O-]	i
COc1ccc(S(=O)(=O)N(Cc2ccccc2)c2ccccc2C(=O)NC2CCCC2)cc1	i
O=C(c1ccccc1)N1CCN(C2C3CC4CC(C3)CC2C4)CC1 (configuration not stated)	i
O=[N+]([O-])c1ccccc1OCCCN1CCOCC1	i
COc1cc(C)c(CN2CCCN(C)CC2)cc1C	+
C=CCn1c(SCC(=O)O)nnc1-c1ccccc1	i
Cc1ccc2nc(/C(C#N)=C/c3cccc(Br)c3)[nH]c2c1	i
CSc1cccc(NC(=O)C2CCN(C(=O)c3ccc(F)cc3)CC2)c1	i
C/C=C(\C)CN1CCN(c2ccc(C)cc2)CC1	+
c1ccc(CN2CCN(C3C4CC5CC(C4)CC3C5)CC2)cc1 (configuration not stated)	i
C=CCSc1nnc(-c2ccc(Br)cc2)o1	i
COc1ccc(CCN2C(=O)CC(=O)NC2=O)cc1OC	i
COc1cc(C)c(CN2CCC(N3CCCCC3)CC2)cc1C	i
CCn1c2ccccc2c2cc(CN3CCC(O)CC3)ccc21	i
CC(=O)c1cc(F)c(N2CCN(C(=O)c3cc(F)c(F)cc3Cl)CC2)cc1C	i
O=C1CC(N2CCC(C(O)(c3ccccc3)c3ccccc3)CC2)C(=O)N1c1ccc(F)cc1 (configuration not stated)	+
COc1cc(OC)cc(C(=O)N2CCN(C(=O)C(c3ccccc3)c3ccccc3)CC2)c1	i
Nc1ccc(C(=O)Nc2ccc(Cl)cc2Cl)cc1	+
O=C(C1CCN(CC2CC=CCC2)CC1)N1CCCCC1 (configuration not stated)	i
SMILES	Algae TAG accum
COc1cc(C(=O)Nc2ccc(-c3nc4ccc(C)cc4s3)cc2)cc(OC)c1OC	i
COc1ccc(S(=O)(=O)N(CC(=O)N2CCCC2)c2cc(C)cc(C)c2)cc1OC	i
c1coc(CN2CCN(C3CC4CCC3C4)CC2)c1 (configuration not stated)	i
Cc1cc(C)n(-c2ccccc2)c(=O)n1	i
CC(C)CN1C(=O)c2ccc(NC(=O)COc3ccccc3)cc2C1=O	i
COc1ccc(C(=O)Nc2ccc(S(=O)(=O)Nc3ccc(S(N)(=O)=O)cc3)cc2)cc1	i
Cc1ccccc1C(O)(C(=O)NCc1ccccc1)c1ccccc1C	i
CCN(CC)C(=O)c1ccccc1NC(=O)c1ccc(C)cc1	i
C=CCc1ccccc1OCCCCN1CCOCC1	i
COc1ccc(CNC(=O)CSc2nnc(-c3cccc(OC)c3)n2C)cc1	i
Cc1ccc(OCCN2CCOCC2)c(Br)c1	i
CSc1ccc(CN2CCSCC2)cc1	+
N#C/C(=C\c1ccc([N+](=O)[O-])cc1)c1nc(-c2ccccc2)cs1	i
O=C(CSC1CC(=O)N(c2ccccc2)C1=O)Nc1ccc(Br)cc1 (configuration not stated)	i
CCOc1c(Cl)cc(C(=O)Nc2cccc([N+](=O)[O-])c2)cc1Cl	+
Cc1ccc(C(=O)Nc2ccc(C(=O)O)cc2)cc1S(=O)(=O)N1CCOCC1	i
NC(=Nc1ccccc1)Nc1ccccc1	i
Oc1ccc(Br)cc1CN1CCC(N2CCOCC2)CC1	+
OC(COc1ccccc1Br)CN(C1CCCCC1)C1CCCCC1 (configuration not stated)	i
c1ccc(N2CCN(c3ncnc4sc5c(c34)CCC5)CC2)cc1	i
CN1CCN(CCCOc2ccc(C(C)(C)c3ccccc3)cc2)CC1	i
COc1ccc(CNCc2ccc(C)cc2)c(OC)c1	+
CC1(C)NC(C(=O)O)Cc2c1[nH]c1ccccc21 (configuration not stated)	i
Cc1ccc(C(=O)Nc2ccc3oc(-c4ccncc4)nc3c2)cc1C	+
O=[N+]([O-])c1ccc(CNC2CCCc3ccccc32)cc1 (configuration not stated)	i
SMILES	Algae TAG accum
Cc1ccc(C(=O)NCC(O)c2ccccc2)cc1 (configuration not stated)	i
CN(CC(O)COc1ccc(F)cc1)C1CCCCC1 (configuration not stated)	+
CCC(=O)Nc1c(C)ccc2nsnc12	i
O=C(Cc1ccc(Cl)cc1)Nc1ccc(N2CCN(C(=O)c3ccccc3)CC2)cc1	i
C=CCc1cc(OC)ccc1OCCCCN1CCN(C)CC1	i
COCC(=O)Nc1cc2oc3ccccc3c2cc1OC	i
CC(=O)c1ccc(NC(=O)COc2c(C)cc(C)cc2Cl)cc1	i
CS(=O)(=O)Nc1cccc(F)c1	i
COc1cc([N+](=O)[O-])ccc1NC(=O)C1CC(Cl)=CCC1C(=O)O (configuration not stated)	i
Cc1ccc(CN2CCC(C(=O)N(CCO)Cc3ccccc3)CC2)cc1	i
Cc1cc(C=O)c(C)n1-c1ccc(O)cc1	i
